# Data from PubChem BioAssay (NCI).
# Several values for one entry are separate records, joined by “and”; a condition that tells them apart may be missing. Equal entries are not always repeated. The panel holds about 83,000 compounds, 20% with a hit somewhere; the sample as a whole holds those more often.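 Each cell line was grown in a 96-well plate and treated with one concentration of compound for 48 hours. Values below 10 were considered active.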 Activity calls are given as the source filed them.
# Legend:
# Test in all cases: NCI-60 one-dose screen, 48 h (100 = growth as untreated, 0 = no growth, -100 = all killed)
# SR leukemia = details: 10 µM unless noted
# OVCAR-8 ovarian = tested on: OVCAR-8 ovarian
# OVCAR-5 ovarian = tested on: OVCAR-5 ovarian
# OVCAR-4 ovarian = tested on: OVCAR-4 ovarian
# SK-OV-3 ovarian = details: 10 µM unless noted
# IGROV1 ovarian = tested on: IGROV1 ovarian
# OVCAR-3 ovarian = tested on: OVCAR-3 ovarian
# HS 578T breast = tested on: HS 578T breast
# NCI/ADR-RES ovarian = tested on: NCI/ADR-RES ovarian
# T-47D breast = details: 10 µM unless noted
# MDA-MB-435 melanoma = tested on: MDA-MB-435 melanoma
# SW-620 colon = tested on: SW-620 colon
# MCF7 breast = details: 10 µM unless noted
# HCT-116 colon = tested on: HCT-116 colon
# HCC-2998 colon = tested on: HCC-2998 colon
# KM12 colon = tested on: KM12 colon
# BT-549 breast = tested on: BT-549 breast
# RPMI-8226 leukemia = details: 10 µM unless noted
compound,measurement,setting,value
CC(=O)Oc1cc(C(C)C)c(OCCN(C)C)cc1C,growth,SR leukemia,107% (inactive)
same,growth,OVCAR-8 ovarian; 10 µM unless noted,-70.9% (active) and 99% (inactive)
same,growth,OVCAR-5 ovarian; 10 µM unless noted,92.7% (inactive)
same,growth,OVCAR-4 ovarian; 10 µM unless noted,111% (inactive) and 114% (inactive)
same,growth,SK-OV-3 ovarian,115% (inactive) and 101% (inactive)
same,growth,IGROV1 ovarian; 10 µM unless noted,110% (inactive) and 112% (inactive)
same,growth,OVCAR-3 ovarian; 10 µM unless noted,125% (inactive) and 119% (inactive)
same,growth,HS 578T breast; 10 µM unless noted,99.2% (inactive) and 97.7% (inactive)
same,growth,NCI/ADR-RES ovarian; 10 µM unless noted,99.5% (inactive) and 111% (inactive)
same,growth,T-47D breast,90% (inactive) and 86.2% (inactive)
same,growth,MDA-MB-435 melanoma; 10 µM unless noted,99.2% (inactive) and 99.4% (inactive)
same,growth,SW-620 colon; 10 µM unless noted,104% (inactive) and 100% (inactive)
same,growth,MCF7 breast,109% (inactive) and 95.7% (inactive)
same,growth,HCT-116 colon; 10 µM unless noted,107% (inactive) and 102% (inactive)
same,growth,HCC-2998 colon; 10 µM unless noted,99.6% (inactive) and 113% (inactive)
same,growth,KM12 colon; 10 µM unless noted,102% (inactive) and 110% (inactive)
Cc1onc(-c2c(F)cccc2Cl)c1-c1ncc(-c2ccc(Cl)cc2)o1,growth,SR leukemia,11% (inactive)
same,growth,OVCAR-8 ovarian; 10 µM unless noted,55.7% (inactive) and 35.5% (inactive)
same,growth,OVCAR-5 ovarian; 10 µM unless noted,73.5% (inactive) and 68.1% (inactive)
same,growth,OVCAR-4 ovarian; 10 µM unless noted,80.9% (inactive) and 47.9% (inactive)
same,growth,SK-OV-3 ovarian,71% (inactive) and 61.4% (inactive)
same,growth,OVCAR-3 ovarian; 10 µM unless noted,63.4% (inactive) and 45.9% (inactive)
same,growth,HS 578T breast; 10 µM unless noted,84.8% (inactive) and 57.3% (inactive)
same,growth,NCI/ADR-RES ovarian; 10 µM unless noted,57.4% (inactive) and 27.2% (inactive)
same,growth,MDA-MB-435 melanoma; 10 µM unless noted,46.8% (inactive) and 37.7% (inactive)
same,growth,SW-620 colon; 10 µM unless noted,37.3% (inactive) and 29.4% (inactive)
same,growth,MCF7 breast,61.9% (inactive) and 20.5% (inactive)
same,growth,HCT-116 colon; 10 µM unless noted,27.1% (inactive) and 16.6% (inactive)
same,growth,HCC-2998 colon; 10 µM unless noted,61.2% (inactive) and 56.8% (inactive)
same,growth,KM12 colon; 10 µM unless noted,43.4% (inactive) and 34.7% (inactive)
COc1cc(NCCCCCNC(C)C)c2ncccc2c1,growth,SR leukemia,82.8% (inactive) and 133% (inactive)
same,growth,OVCAR-8 ovarian; 10 µM unless noted,104% (inactive) and 89.6% (inactive)
same,growth,OVCAR-5 ovarian; 10 µM unless noted,95.2% (inactive) and 86.9% (inactive)
same,growth,OVCAR-4 ovarian; 10 µM unless noted,44.4% (inactive) and 45.7% (inactive)
same,growth,SK-OV-3 ovarian,84.3% (inactive)
same,growth,IGROV1 ovarian; 10 µM unless noted,90.3% (inactive) and 60.4% (inactive)
same,growth,OVCAR-3 ovarian; 10 µM unless noted,92% (inactive)
same,growth,HS 578T breast; 10 µM unless noted,83.5% (inactive)
same,growth,NCI/ADR-RES ovarian; 10 µM unless noted,91.5% (inactive) and 93.7% (inactive)
same,growth,T-47D breast,82.3% (inactive)
same,growth,BT-549 breast; 10 µM unless noted,89.1% (inactive)
same,growth,MDA-MB-435 melanoma; 10 µM unless noted,97.8% (inactive) and 106% (inactive)
same,growth,SW-620 colon; 10 µM unless noted,87.2% (inactive) and 106% (inactive)
same,growth,MCF7 breast,85.3% (inactive) and 86.4% (inactive)
same,growth,HCT-116 colon; 10 µM unless noted,96.9% (inactive) and 90.3% (inactive)
same,growth,HCC-2998 colon; 10 µM unless noted,102% (inactive) and 90.2% (inactive)
same,growth,KM12 colon; 10 µM unless noted,91.4% (inactive)
O=C1CCC(=O)N1CC1CC2CCC1C2 (centres undefined),growth,RPMI-8226 leukemia,71.3% (inactive) and 114% (inactive)
same,growth,OVCAR-8 ovarian; 10 µM unless noted,98.8% (inactive) and 96.1% (inactive)
same,growth,OVCAR-5 ovarian; 10 µM unless noted,93.8% (inactive) and 90.8% (inactive)
same,growth,OVCAR-4 ovarian; 10 µM unless noted,91.1% (inactive) and 97.4% (inactive)
same,growth,SK-OV-3 ovarian,-56.3% (active) and 84% (inactive)
same,growth,IGROV1 ovarian; 10 µM unless noted,105% (inactive) and 107% (inactive)
same,growth,OVCAR-3 ovarian; 10 µM unless noted,106% (inactive) and 101% (inactive)
same,growth,HS 578T breast; 10 µM unless noted,115% (inactive) and 102% (inactive)
same,growth,NCI/ADR-RES ovarian; 10 µM unless noted,110% (inactive) and 104% (inactive)
same,growth,T-47D breast,100% (inactive) and 79.2% (inactive)
same,growth,BT-549 breast; 10 µM unless noted,90.1% (inactive)
same,growth,MDA-MB-435 melanoma; 10 µM unless noted,93.3% (inactive) and 95.9% (inactive)
same,growth,SW-620 colon; 10 µM unless noted,104% (inactive) and 100% (inactive)
same,growth,MCF7 breast,99% (inactive) and 95.9% (inactive)
same,growth,HCT-116 colon; 10 µM unless noted,106% (inactive) and 90.5% (inactive)
same,growth,HCC-2998 colon; 10 µM unless noted,106% (inactive)
same,growth,KM12 colon; 10 µM unless noted,107% (inactive) and 100% (inactive)
S=c1nc[nH]c2nc[nH]c12,growth,RPMI-8226 leukemia,24.9% (inactive)
same,growth,OVCAR-8 ovarian; 10 µM,26.6% (inactive)
same,growth,OVCAR-8 ovarian; 50 µM,24% (inactive)
same,growth,OVCAR-5 ovarian; 10 µM,44.7% (inactive)
same,growth,OVCAR-5 ovarian; 50 µM,31.3% (inactive)
same,growth,OVCAR-4 ovarian; 10 µM,50.2% (inactive)
same,growth,OVCAR-4 ovarian; 50 µM,30.9% (inactive)
same,growth,SK-OV-3 ovarian,36.2% (inactive)
same,growth,IGROV1 ovarian; 10 µM,70.5% (inactive)
same,growth,IGROV1 ovarian; 50 µM,32.3% (inactive)
same,growth,OVCAR-3 ovarian; 10 µM,29.6% (inactive)
same,growth,OVCAR-3 ovarian; 50 µM,23.3% (inactive)
same,growth,HS 578T breast; 10 µM,54.6% (inactive)
same,growth,HS 578T breast; 50 µM,43.7% (inactive)
same,growth,NCI/ADR-RES ovarian; 10 µM,22.8% (inactive)
same,growth,NCI/ADR-RES ovarian; 50 µM,24.9% (inactive)
same,growth,T-47D breast,18.6% (inactive)
same,growth,BT-549 breast; 10 µM,62% (inactive)
same,growth,BT-549 breast; 50 µM,64.4% (inactive)
same,growth,MDA-MB-435 melanoma; 10 µM,15.3% (inactive)
same,growth,MDA-MB-435 melanoma; 50 µM,13.8% (inactive)
same,growth,SW-620 colon; 10 µM,34.6% (inactive)
same,growth,SW-620 colon; 50 µM,21.5% (inactive)
same,growth,HCT-116 colon; 10 µM,19.2% (inactive)
same,growth,HCT-116 colon; 50 µM,28.3% (inactive)
same,growth,HCC-2998 colon; 10 µM,23.2% (inactive)
same,growth,HCC-2998 colon; 50 µM,31% (inactive)
same,growth,KM12 colon; 10 µM,35.4% (inactive)
same,growth,KM12 colon; 50 µM,14.9% (inactive)
CC(O)CCNC(c1ccccc1)C(O)c1ccccc1 (centres undefined),growth,SR leukemia,105% (inactive)
same,growth,OVCAR-8 ovarian; 10 µM unless noted,104% (inactive)
same,growth,OVCAR-5 ovarian; 10 µM unless noted,109% (inactive)
same,growth,OVCAR-4 ovarian; 10 µM unless noted,107% (inactive)
same,growth,SK-OV-3 ovarian,107% (inactive)
same,growth,OVCAR-3 ovarian; 10 µM unless noted,132% (inactive)
same,growth,HS 578T breast; 10 µM unless noted,110% (inactive)
same,growth,NCI/ADR-RES ovarian; 10 µM unless noted,110% (inactive)
same,growth,T-47D breast,99.2% (inactive)
same,growth,BT-549 breast; 10 µM unless noted,110% (inactive)
same,growth,MDA-MB-435 melanoma; 10 µM unless noted,112% (inactive)
same,growth,SW-620 colon; 10 µM unless noted,110% (inactive)
same,growth,MCF7 breast,99.9% (inactive)
same,growth,HCT-116 colon; 10 µM unless noted,100% (inactive)
same,growth,HCC-2998 colon; 10 µM unless noted,111% (inactive)
same,growth,KM12 colon; 10 µM unless noted,114% (inactive)
CCOC(=O)CN1CCC(C(=O)OCC)CC1,growth,SR leukemia,124% (inactive)
same,growth,OVCAR-8 ovarian; 10 µM unless noted,106% (inactive)
same,growth,OVCAR-5 ovarian; 10 µM unless noted,104% (inactive)
same,growth,OVCAR-4 ovarian; 10 µM unless noted,108% (inactive)
same,growth,SK-OV-3 ovarian,99.1% (inactive)
same,growth,OVCAR-3 ovarian; 10 µM unless noted,117% (inactive)
same,growth,HS 578T breast; 10 µM unless noted,106% (inactive)
same,growth,NCI/ADR-RES ovarian; 10 µM unless noted,110% (inactive)
same,growth,T-47D breast,102% (inactive)
same,growth,BT-549 breast; 10 µM unless noted,105% (inactive)
same,growth,MDA-MB-435 melanoma; 10 µM unless noted,114% (inactive)
same,growth,SW-620 colon; 10 µM unless noted,108% (inactive)
same,growth,HCT-116 colon; 10 µM unless noted,98.1% (inactive)
same,growth,HCC-2998 colon; 10 µM unless noted,103% (inactive)
same,growth,KM12 colon; 10 µM unless noted,109% (inactive)
